Several values for one entry are separate records, joined by “and”; a condition that tells them apart may be missing. Equal values may be shown once. Activity calls are given as the source filed them. How the source made its calls: active means hit-call score of the fitted dose curve at least 0.9, where 1 is the maximum; inactive means score below 0.9.
read-out: TIMP metallopeptidase inhibitor 2 (TIMP2), TIMP2 (gene 7077); test: BSK_KF3CT_TIMP2: BioMAP Diversity Plus: KF3CT Assay for TIMP metallopeptidase inhibitor 2 (TIMP2) Biomarker Activity (AID 2283071); settings: primary human keratinocytes with fibroblasts; actives raise or lower the signal
Method: BSK_KF3CT is a cell-based, multiplexed-readout assay that uses keratinocytes and foreskin fibroblasts, a human skin primary cell co-culture, with measurements taken at 24 hours after chemical dosing in a 96-well plate.BSK_KF3CT_TIMP2 is an assay component measured in the BSK_KF3CT assay. It measures TIMP-2 antibody related to regulation of gene expression using ELISA technology.Data from the assay component BSK_KF3CT_TIMP2 was analyzed into 1 assay endpoint. This assay endpoint, BSK_KF3CT_TIMP2, was analyzed with bidirectional fitting relative to DMSO as the negative control and baseline of activity. Using a type of binding reporter, gain or loss-of-signal activity can be used to understand changes in the signaling as they relate to the gene TIMP2. Furthermore, this assay endpoint can be referred to as a primary readout, because this assay has produced multiple assay endpoints where this one serves a signaling function. To generalize the intended target to other relatable targets, this assay endpoint is annotated to the protease inhibitor intended target family, where the subfamily is metalloproteinase inhibitor.
The levels of cell surface (or secreted, indicated by the prefix "s") biomarker endpoints were measured by ELISA. Overt cytotoxicity to cells in confluent adherent cultures (all systems other than the BT system) was assessed by measuring total protein levels using sulforhodamine B (SRB) staining in parallel cultures at the time of biomarker measurements, indicated as SRB endpoints. For proliferation assays for adherent cell types, individual cell types are cultured at sub-confluence and relative cell numbers quantified by SRB staining at time points optimized for each system (48 h: 3C and CASM3C systems; 72 h: BT and HDF3CGF systems; 96 h: SAg system). SRB was performed by staining cells with 0.1% SRB after fixation with 10% TCA and reading wells at 560 nm.Viability and proliferation of PBMC (T cells) was quantified by Alamar Blue reduction for the SAg and BT systems. For PBMC viability (referred to as PBMC Cytotoxicity within the assay endpoint names), cells were plated (75,000/well in a 96-well plate) and then chemical samples added for 1 h before addition of activators, SEB and TSST-1 (20 ng/mL final concentration each). Cells were incubated for 90 h. Then, Alamar Blue (20 uL/well) (Invitrogen, Cat DAL1100) was added for 6 h, and the plates were read with a fluorescence microplate reader at 546/580 nm (excitation/emission). For PBMC proliferation, cells were plated and activated as above but incubated for only 16 h prior to addition of Alamar Blue. Plates were read after 6 h.

SMILES | outcome | AC50
CC(=NC#N)N(C)Cc1ccc(Cl)nc1 | inactive | 
CC[C@H](C)[C@H]1O[C@]2(C=C[C@@H]1C)C[C@@H]1C[C@@H](C/C=C(\C)[C@@H](O[C@H]3C[C@H](OC)[C@@H](O[C@H]4C[C@H](OC)[C@@H](NC)[C@H](C)O4)[C@H](C)O3)[C@@H](C)/C=C/C=C3\CO[C@@H]4[C@H](O)C(C)=C[C@@H](C(=O)O1)[C@]34O)O2 |  | 8.99 µM (active)
CCOP(=S)(OCC)OC(Cl)C(Cl)(Cl)Cl (stereo not given) | inactive | 
CCC(=O)Nc1ccc(Cl)c(Cl)c1 | inactive | 
CN(C)C(=O)Nc1cccc(C(F)(F)F)c1 | inactive | 
Cc1ccn2nc(S(=O)(=O)Nc3c(F)cccc3F)nc2n1 | inactive | 
CN(C)[C@@H]1C(=O)C(C(N)=O)=C(O)[C@@]2(O)C(=O)C3=C(O)c4c(O)cccc4[C@@](C)(O)[C@H]3[C@H](O)[C@@H]12 | inactive | 
Nc1c(Cl)cc([N+](=O)[O-])cc1Cl | inactive | 
CNC(=O)ON=C(C)SC | inactive | 
COP(=O)(OC)SCn1c(=O)oc2cc(Cl)cnc21 | inactive | 
CCOP(=S)(Oc1cnc(C(C)(C)C)nc1)OC(C)C (stereo not given) |  | 38.4 µM (active)
C=C(C)[C@H]1Cc2c(ccc3c2O[C@@H]2COc4cc(OC)c(OC)cc4[C@@H]2C3=O)O1 | inactive | 
C[N+]1(C)CCCCC1 | inactive | 
N#CSCSC#N |  | 5.72 µM (active)
CCCOCC(=Nc1ccc(Cl)cc1C(F)(F)F)n1ccnc1 |  | 31.7 µM (active)
CC(C)=CC1C(C(=O)OCN2C(=O)C3=C(CCCC3)C2=O)C1(C)C (stereo not given) | inactive | 
CCOP(=O)(SC(C)CC)N1CCSC1=O (stereo not given) | inactive | 
CSc1nnc(C(C)(C)C)c(=O)n1N | inactive | 
CN(C)NC(=O)CCC(=O)O | inactive | 
O=c1ccc(=O)[nH][nH]1 | inactive | 

SMILES | outcome | AC50
O=[N+]([O-])c1cc(C(F)(F)F)c(Cl)c([N+](=O)[O-])c1Nc1ncc(C(F)(F)F)cc1Cl |  | 588 nM (active) and 11.3 µM (active)
C[Si](Cn1cncn1)(c1ccc(F)cc1)c1ccc(F)cc1 | inactive | 
CCC(=NOC/C=C/Cl)C1=C(O)CC(C2CCOCC2)CC1=O (stereo not given) | inactive | 
COc1ccc(C(=CC(=O)N2CCOCC2)c2ccc(Cl)cc2)cc1OC | inactive | 
COP(=O)(NC(C)=O)SC (stereo not given) | inactive | 
CCCOc1nn(C(=O)NS(=O)(=O)c2ccccc2C(=O)OC)c(=O)n1C | inactive | 
CCOP(=S)(OCC)SCCSCC | inactive | 
CSC1=N[C@@](C)(c2ccccc2)C(=O)N1Nc1ccccc1 | inactive | 
CCOC(=O)CC(SP(=O)(OC)OC)C(=O)OCC (stereo not given) | inactive | 
CCOC(=O)COc1cc(-c2nn(C)c(OC(F)F)c2Cl)c(F)cc1Cl | inactive | 
COc1cccc(C(=O)NN(C(=O)c2cc(C)cc(C)c2)C(C)(C)C)c1C | inactive | 
CCc1cccc(CC)c1N(COC)C(=O)CCl | inactive | 
CCCCSP(=O)(SCCCC)SCCCC | inactive | 
CCCSP(=O)(OCC)SCCC | inactive | 
CC(Oc1cccc(Cl)c1)C(=O)O (stereo not given) | inactive | 
CC(C1CC1)C(O)(Cn1cncn1)c1ccc(Cl)cc1 (stereo not given) | inactive | 
CN1COCN(Cc2cnc(Cl)s2)C1=N[N+](=O)[O-] | inactive | 
CCCCN(CC)c1c([N+](=O)[O-])cc(C(F)(F)F)cc1[N+](=O)[O-] | inactive | 
CCc1cccc(C)c1N(C(=O)CCl)C(C)COC (stereo not given) | inactive | 
CCc1cnc(C2=NC(C)(C(C)C)C(=O)N2)c(C(=O)O)c1 (stereo not given) | inactive | 

Source: PubChem BioAssay (EPA / NIEHS)
